Source: PubChem
Hits are enriched below; roughly 2% of the tested compounds scored in any of these assays.
GalR3 antag: blocks the human galanin receptor 3. O60755. HEK293 GalR3-CNG cAMP membrane potential fluorescence; galR3 body fused to GalR1 C-terminus. inhibition, % at 3 µM. 0.44% of 360,000 active. AID 651719;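 active means inhibition above the screen-wide average plus 3 SD, cut at about 13% in these data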;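 further: forskolin and galanin both at EC90 stimulate the cells; cAMP rise reported by CNG channel membrane potential dye signal; 0% = forskolin plus galanin with DMSO and 100% = forskolin alone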
Target sequence (O60755 1-299 limits assumed): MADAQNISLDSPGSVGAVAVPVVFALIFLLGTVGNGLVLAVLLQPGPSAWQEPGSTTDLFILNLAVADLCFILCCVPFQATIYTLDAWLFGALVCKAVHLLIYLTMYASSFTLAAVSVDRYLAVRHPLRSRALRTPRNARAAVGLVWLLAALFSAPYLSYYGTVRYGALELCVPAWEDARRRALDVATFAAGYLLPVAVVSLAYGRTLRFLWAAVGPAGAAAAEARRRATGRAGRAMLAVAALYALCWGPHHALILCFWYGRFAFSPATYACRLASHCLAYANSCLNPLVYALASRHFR
Jurkat NFkB inh: lowers PMA/ionomycin-induced NF-kB signal in Jurkat cells; PMA/ionomycin-induced NF-kB luciferase reporter, luminescence; inhibition, % at 4 µM; 0.53% of 330,000 active; AID 435003; in the data active means inhibition above about 50%
Gli-Sufu antag: Gli-Sufu pathway antagonism; Sufu-KO-LIGHT fibroblasts, Gli luciferase reporter luminescence; inhibition, % at 5 µM; 0.74% of 340,000 active;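 active means inhibition above about 55%, limit read from the data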;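 further: 0% = DMSO-treated cells and 100% = wells with medium but no cells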
697 NFkB inh: lowers PMA/ionomycin-induced NF-kB signal in 697 B cells | inhibition, % at 4 µM | AID 435022 | 697 B-cell NF-kB luciferase reporter, 16 h | 0.33% of 330,000 active; in the data active means inhibition above about 35%
COUP-TFII inh: blocks human COUP-TFII nuclear receptor; HEK293T NGFI-A luciferase reporter, luminescence; inhibition, % at 8.6 µM; 0.7% of 370,000 active; AID 686940;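 active means inhibition above a per-plate cutoff, mean inhibition of test wells between control levels plus 3 SD, cut at about 38% in these data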;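 further: cells cotransfected with COUP-TFII expression vector driving the NGFI-A reporter; 0% = median of COUP-TF2 test wells and 100% = reporter-only cells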
VP16 Luc counter: VP16 inhibition counter-screen for COUP-TFII | HEK293 Gal4-VP16 luciferase reporter, luminescence | shares compounds with COUP-TFII inh | 25% of 2,500 active | inhibition, % at 8.5 µM | AID 687007; in the data active means inhibition above about 13%
COUP-TFII conf: confirmation of human COUP-TFII (NR2F2) inhibitors; AID 687008; inhibition, % at 8.5 µM; 45% of 2,500 active; shares compounds with COUP-TFII inh; HEK293 NGFI-A luciferase reporter, luminescence;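 active means mean inhibition over three repeats above a set limit taken from the earlier primary screen, cut at about 38% in these data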;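 further: 100% = cells given the luciferase reporter alone without the COUP-TF2 vector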
* hit, by the source's call; . = not tested or not shown.

SMILES	GalR3 antag	Jurkat NFkB inh	Gli-Sufu antag	697 NFkB inh	COUP-TFII inh	VP16 Luc counter	COUP-TFII conf
COC(=O)[C@]12C[C@H](CC(=O)NCC34CC5CC(CC(C5)C3)C4)C(=O)N(CCc3ccc(OC)c(OC)c3)C1=C[C@H](C(C)C)O[C@@H]2C1CC1	.	.	.	.	27	.	.
Nc1[nH]c(C(=O)c2ccccc2)c(-c2ccc(Br)cc2)c1C(=O)N1CCN(CCO)CC1	.	.	.	.	-7	.	.
S=C(NCC1CCCO1)N1CCN(c2nc(-c3ccc(Cl)cc3)cs2)CC1 (stereo not given)	2	21	31	-2	59*	-1	28
S=c1[nH]nc(-c2cc(-c3ccsc3)n[nH]2)n1-c1cccc2ccccc12	4	2	-3	-14	3	.	.
COc1ccccc1CNc1nc2cc(-c3ccc(OC)c(OC)c3)sc2c(=O)n1C	-4	.	.	.	41*	-13	8
Cc1cc(=O)oc2cc(OCC(=O)OCC(=O)Nc3ccccc3Br)ccc12	4	6	-2	14	55*	-9	1
CC1=C(CO)C(=O)OC([C@@H](C)C2CC[C@H]3C4C[C@H]5O[C@]56[C@@H](O)C=CC(=O)[C@]6(C)C4CC[C@]23C)C1 (stereo not given in full)	-6	.	16	.	44*	49*	41*
Cc1cc(C(=O)COC(=O)c2ccncc2)c(C)n1Cc1ccco1	-6	-6	8	3	-22	.	.
COc1cccc(CNC(=O)c2cc3c(C)nc4ccccc4c3o2)c1	.	7	8	-15	38*	3	16
COC(=O)C12C=C3CC(c4ccc(C)s4)=C3C(=O)N1Cc1[nH]c3ccccc3c1C2 (stereo not given)	.	.	.	.	-22	.	.
Cc1c(/C(O)=C2\C(=O)C(=O)N(CCCN(C)C)C2c2ccco2)cnn1-c1ccccc1 (stereo not given)	-7	.	13	.	49*	-1	6
Cc1ccc(C)c(NC(=O)C(Sc2ncnc3ccccc23)c2ccccc2)c1 (stereo not given)	.	6	2	-7	.	.	.
CC1(c2nnnn2Cc2ccccc2)CCSCC(=O)N1Cc1cccs1 (stereo not given)	.	.	.	.	4	.	.
CCOC(=O)N1CCN(C(=O)C(NC(=O)c2ccc(C(C)(C)C)cc2)C(C)C)CC1 (stereo not given)	-3	-14	.	2	40*	-4	0
CSc1nc2c(c(=O)[nH]c(=O)n2C)n1Cc1ccc(Cl)cc1	-8	-4	13	-15	-6	.	.
COc1cc(C(=O)N(C)CCOc2ccccc2)ccc1OCC(=O)Nc1cccc(C(F)(F)F)c1	-4	20	-2	15	57*	8	22
COc1cccc(CN(C)C(=O)c2cc(COc3ccc(-n4cncn4)cc3)on2)c1	-2	12	49	-13	38*	-4	-1
CSCCCNC(=O)Cn1nc(Cc2ccncc2)c2ccccc2c1=O	.	.	.	.	15	.	.
CCc1ccc(S(=O)(=O)Nc2cc3c(cc2C)n(C)c(=O)n3C)cc1	-5	45	65*	-37	41*	11	26
COc1ccc(C=C(C(=O)c2ccccc2)C(=O)c2ccccc2)cc1	-6	.	.	.	-26	.	.
Cc1occc1-c1nnc(SCC(=O)N2CCN(c3ncccn3)CC2)n1-c1ccccc1	.	.	.	.	6	.	.
COc1ccc(CC(=O)Nc2cc(S(=O)(=O)N3CCCCC3)ccc2C)cc1OC	1	31	45	-13	60*	0	48*
Cc1cccc(-c2cccc(NC(=O)C3CCCN(C(=O)c4cccnc4)C3)c2)c1 (stereo not given)	-1	-1	11	2	22	.	.
CC(C)CCNC(=O)c1cccc(S(=O)(=O)N2CCc3ccccc32)c1	4	2	4	-11	23	.	.
Cc1cc(/C=C2/C(=O)NN(c3ccccc3)C2=O)c(C)n1-c1ccc(O)cc1	0	-17	-3	-190	57*	-42	31
SMILES	GalR3 antag	Jurkat NFkB inh	Gli-Sufu antag	697 NFkB inh	COUP-TFII inh	VP16 Luc counter	COUP-TFII conf
Cc1oc(-c2ccccc2)cc1C(=O)Nc1ccccc1	-6	-8	15	-8	5	.	.
CCN(CC)C(=O)CC[C@@H]1CC[C@]2(CCCN(Cc3ccc(Cl)cc3)C2)O1	.	.	.	.	-6	.	.
COC(=O)C1CN(Cc2ccccc2)CCS(=O)(=O)N1Cc1cn(Cc2ccc(Cl)cc2)nn1 (stereo not given)	.	.	.	.	1	.	.
O=C(c1ccc(S(=O)(=O)c2cccc(Cl)c2)c([N+](=O)[O-])c1)N1CCN(c2ccccn2)CC1	0	30	18	-9	45*	21*	9
O=C(NCc1cccnc1)c1ccc(COc2ccc(Cl)cc2)cc1	-2	9	24	-33	66*	-17	4
O=C(NC1CCCC1)C(c1ccccc1)n1c(CSCCOc2ccccc2)nc2ccccc21 (stereo not given)	-8	.	.	.	59*	46*	50*
CC(=O)c1cccc(NC(=O)N2CC(C)OC(C)C2)c1 (stereo not given)	2	2	-18	9	-12	.	.
CCc1ccc(CNC(=O)c2cc3c(C)nc4ccccc4c3o2)cc1	.	22	39	-23	51*	6	37
C=C1C(=O)[C@]23C[C@H]1CC[C@H]2[C@]1(C)CCC[C@@](C)(C(=O)OC)[C@H]1C[C@@H]3O	.	.	.	.	94*	71*	60*
O=C1/C(=C\c2ccccc2)CCC/C1=C/c1ccccc1	-4	.	0	.	2	.	.
NC(=O)c1cccc(-c2noc(-c3ccccc3F)n2)c1	-3	-17	-238	-2	58*	22*	34
CC(=O)N1CCCc2cc(S(=O)(=O)N3CCCC(C(=O)N4CCN(c5ccccc5)CC4)C3)ccc21 (stereo not given)	-9	17	46	-23	41*	10	29
COC(=O)c1ccccc1NC(=O)c1cc2ccccc2o1	-4	-2	-26	-59	-14	.	.
Nc1ccc(OC(=O)Nc2ccc(O)cc2)cc1	-8	10	16	15	44*	36*	24
Cc1cc(-c2ccc(C)c(S(=O)(=O)NCCCN3CCN(c4ccccc4)CC3)c2)on1	4	15	47	-26	62*	1	19
Cc1c(CC(=O)N[C@@H](CCCNC(N)=O)C(=O)O)c(=O)oc2cc3oc4c(c3cc12)CCCC4	-7	-8	.	14	-1	.	.
COCCN=c1scc(-c2ccc3c(c2)NC(=O)CO3)n1/N=C(\C)c1ccc(O)cc1	9	4	-5	-3	38*	-8	0
CCCCCCCCNC(=O)C1CSCCS(=O)(=O)N1Cc1ccc(F)cc1 (stereo not given)	.	.	.	.	6	.	.
CC(=O)Nc1ccc(S(=O)(=O)Nc2c(C)n(C)n(-c3ccccc3)c2=O)cc1	-1	2	3	10	5	.	.
C=C(C)[C@@H]1CC2=C(OC)C(CC=C(C)C)(CC=C(C)C)C(=O)C(C(=O)c3ccccc3)=C2O1	.	.	.	.	5	.	.
O=C(NNC(=O)c1cccc(S(=O)(=O)N2CCc3ccccc32)c1)c1ccccc1	-4	.	48	.	41*	8	34
OCCCc1nc2n(n1)C(c1cccs1)C=C(c1ccc(Br)cc1)N2 (stereo not given)	.	-5	.	8	.	.	.
Cc1nc(C(=O)Nc2ccccc2)sc1C1(C)CC(c2cccnc2)=NO1 (stereo not given)	1	-60	-50	-29	-24	.	.
Cc1nc(C)c(-c2ccc(SCC(=O)Nc3cccc(F)c3)nn2)s1	-3	9	16	3	47*	-25	1
